Bioassay records: PubChem BioAssay, The Scripps Research Institute Molecular Screening Center
SRC2 TRFRET art: TR-FRET artefact, counter-screen to PPARgamma/SRC-2 agonist assay; TR-FRET ratio at 8 µM; 0.4% of 200,000 active; active compounds read high; in the data active = TR-FRET ratio above about 2000
SRC3 TRFRET art: counter-screen for PPARgamma SRC-3 recruitment agonists: TR-FRET artefact; PPARgamma/SRC-3 format; active compounds read high; TR-FRET ratio at 8 µM; 0.39% of 99,000 active; in the data active = TR-FRET ratio above about 2000
PPARg SRC1 recr: PPARgamma-driven SRC-1 recruitment agonism | PPARgamma-SRC-1 coactivator recruitment biochemical assay | AID 631 | activation, % at 8 µM | 0.41% of 200,000 active | P37231; in the data active = activation above about 19%;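 note: 0% = DMSO and 100% = reference agonist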
Target sequence (P37231 whole entry, looked up): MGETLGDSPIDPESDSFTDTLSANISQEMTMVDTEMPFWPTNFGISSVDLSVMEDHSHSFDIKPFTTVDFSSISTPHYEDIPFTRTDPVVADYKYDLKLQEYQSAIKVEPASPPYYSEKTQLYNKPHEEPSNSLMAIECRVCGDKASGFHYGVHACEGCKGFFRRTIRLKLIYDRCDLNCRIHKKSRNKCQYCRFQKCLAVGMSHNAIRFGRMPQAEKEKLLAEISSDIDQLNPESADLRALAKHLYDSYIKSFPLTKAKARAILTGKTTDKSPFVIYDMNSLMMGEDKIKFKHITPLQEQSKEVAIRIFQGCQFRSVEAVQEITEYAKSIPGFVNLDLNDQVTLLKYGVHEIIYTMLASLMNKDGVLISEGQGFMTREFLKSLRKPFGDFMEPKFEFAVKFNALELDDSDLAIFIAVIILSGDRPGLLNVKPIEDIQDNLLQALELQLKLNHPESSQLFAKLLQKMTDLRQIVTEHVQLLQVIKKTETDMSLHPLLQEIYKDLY
SRC1 TRFRET art: counter-screen for PPARgamma SRC-1 recruitment agonists: TR-FRET artefact. 0.34% of 99,000 active. TR-FRET ratio at 8 µM. AID 1051. TR-FRET detection artefact counter-screen, emission ratio; active compounds read high; in the data active = TR-FRET ratio above about 2300
PPARg SRC-3 ag: PPARgamma-driven SRC-3 recruitment agonism; 0.26% of 200,000 active; activation, % at 8 µM; AID 731; biochemical PPARgamma/SRC-3 coactivator recruitment assay; in the data active = activation above about 23%;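 note: 0% = DMSO and 100% = reference agonist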
PPARg SRC2 recr: PPARgamma-driven SRC-2 recruitment agonism. activation, % at 8 µM. PPARgamma LBD-SRC-2 recruitment, biochemical. 0.34% of 200,000 active. P37231;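 note: 0% = vehicle and 100% = reference agonist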
PPARg SRC2 ag: confirmation of agonists of SRC-2 recruitment by human PPARgamma; shares compounds with PPARg SRC-3 ag; biochemical SRC-2 recruitment by PPARgamma; activation, % at 8 µM; 52% of 790 active;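 note: 0% = vehicle alone and 100% = reference agonist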
PPARg SRC1 ag: human PPARgamma SRC-1 recruitment agonism, confirmation; shares compounds with PPARg SRC-3 ag; PPARgamma–SRC-1 coactivator recruitment biochemical assay; activation, % at 8 µM; 43% of 790 active; AID 1300; in the data active = activation above about 20%;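 note: 0% = vehicle wells and 100% = reference agonist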
PPARg SRC3 conf: human PPARgamma SRC-3 recruitment agonism, confirmation | biochemical PPARgamma-SRC-3 coactivator recruitment, agonist mode | AID 1301 | activation, % at 8 µM | shares compounds with PPARg SRC-3 ag | 29% of 790 active; in the data active = activation above about 24%;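 note: 0% = vehicle wells and 100% = reference agonist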
An asterisk follows results filed as active. Rows were chosen to be rich in hits. Some 0.84% of all compounds tested hit in one or more screens of this group. Cut-off read from the data, not from the text of the source, unless noted: active = activation above about 22%; inactive = the rest.

COc1ccc(OC)c(NC(=O)Nc2cc(C(=O)O)ccc2C)c1 was read as SRC2 TRFRET art 1610, SRC3 TRFRET art 1625, PPARg SRC1 recr 10, SRC1 TRFRET art 1863, PPARg SRC-3 ag -3 and PPARg SRC2 recr 0.
`COc1ccc(-c2c3c(nc4sc(C(=O)Nc5ccccc5)c(N)c24)CCC3)cc1` gave SRC2 TRFRET art 1922, PPARg SRC1 recr 14, PPARg SRC-3 ag 27*, PPARg SRC2 recr 26*, PPARg SRC2 ag 33*, PPARg SRC1 ag 20* and PPARg SRC3 conf 21.
For Cc1cc2cc(CNS(=O)(=O)c3ccc4ccccc4c3)ccc2n1C the results were SRC2 TRFRET art 3303*, PPARg SRC1 recr 18, PPARg SRC-3 ag 38*, PPARg SRC2 recr 21, PPARg SRC2 ag 104*, PPARg SRC1 ag 79* and PPARg SRC3 conf 65*.
`CNC(=S)N1N=C(c2ccc(C)cc2)CC1c1ccc(OC)c(OC)c1` (centres undefined) gave SRC2 TRFRET art 1450, SRC3 TRFRET art 1440, PPARg SRC1 recr 0, SRC1 TRFRET art 1680, PPARg SRC-3 ag 1 and PPARg SRC2 recr -1.
`Cc1ccc(/C=C/C(=O)O)cc1S(=O)(=O)NCc1ccco1` gave SRC2 TRFRET art 1531, SRC3 TRFRET art 1523, PPARg SRC1 recr -5, SRC1 TRFRET art 1549, PPARg SRC-3 ag 3 and PPARg SRC2 recr -3.
COC(=O)c1ccc(NC(=O)CSc2ccccc2)cc1 was read as SRC2 TRFRET art 1612, SRC3 TRFRET art 1619, PPARg SRC1 recr 2, SRC1 TRFRET art 1964, PPARg SRC-3 ag 5 and PPARg SRC2 recr -5.
`N#Cc1ccsc1NC(=O)CN1CCN(S(=O)(=O)c2ccc3ccccc3c2)CC1` gave SRC2 TRFRET art 2346*, SRC3 TRFRET art 2536*, PPARg SRC1 recr 19, SRC1 TRFRET art 2399*, PPARg SRC-3 ag 8, PPARg SRC2 recr 28*, PPARg SRC2 ag 11, PPARg SRC1 ag 10 and PPARg SRC3 conf 6.
c1ccc(-c2nc3ccccc3s2)nc1 was read as SRC2 TRFRET art 1587, PPARg SRC1 recr 0, PPARg SRC-3 ag 1 and PPARg SRC2 recr 0.
`CCSc1nnc(-c2ccccc2SC)o1` gave SRC2 TRFRET art 2020*, SRC3 TRFRET art 1975, PPARg SRC1 recr 20*, SRC1 TRFRET art 2385*, PPARg SRC-3 ag 11, PPARg SRC2 recr 19, PPARg SRC2 ag 27*, PPARg SRC1 ag 20* and PPARg SRC3 conf 18.
`COc1ccccc1NC(=O)CSc1nnc(CCNC(=O)c2ccc(C)cc2)n1C` gave SRC2 TRFRET art 1441, SRC3 TRFRET art 1425, PPARg SRC1 recr 3, SRC1 TRFRET art 1624, PPARg SRC-3 ag 2 and PPARg SRC2 recr -2.
Screening O=C(NC(=S)Nc1ccccc1)c1ccc(Br)o1 returned SRC2 TRFRET art 1845, SRC3 TRFRET art 1864, PPARg SRC1 recr 22*, SRC1 TRFRET art 1954, PPARg SRC-3 ag 5 and PPARg SRC2 recr 8.
For Cc1[nH]c2ccccc2c1/C=N/Nc1nncn1N the results were SRC2 TRFRET art 1675, SRC3 TRFRET art 1704, PPARg SRC1 recr 4, SRC1 TRFRET art 1975, PPARg SRC-3 ag 6 and PPARg SRC2 recr 9.
Screening Cc1cc(N2C3CCC2CC(O)(c2ccc(F)cc2)C3)nc(-c2ccccc2)n1 (centres undefined) returned SRC2 TRFRET art 1437, PPARg SRC1 recr 4, PPARg SRC-3 ag -9 and PPARg SRC2 recr -8.
Screening CCn1c2c(c3cc(Br)ccc31)CCC/C2=N\O returned SRC2 TRFRET art 2351*, PPARg SRC1 recr 34*, PPARg SRC-3 ag 61*, PPARg SRC2 recr 39*, PPARg SRC2 ag 45*, PPARg SRC1 ag 30* and PPARg SRC3 conf 29*.
CCn1c(=O)cc(SCC(=O)N2CCN(c3ccccc3F)CC2)c2ccccc21 was read as SRC2 TRFRET art 2381*, PPARg SRC1 recr 30*, PPARg SRC-3 ag 34*, PPARg SRC2 recr 42*, PPARg SRC2 ag 36*, PPARg SRC1 ag 23* and PPARg SRC3 conf 24*.
For CCOc1ccc(CCNC(=O)CSc2cc(=O)n(C)c3ccccc23)cc1OCC the results were SRC2 TRFRET art 2107*, SRC3 TRFRET art 1967, PPARg SRC1 recr 26*, SRC1 TRFRET art 2625*, PPARg SRC-3 ag 12, PPARg SRC2 recr 26*, PPARg SRC2 ag 31*, PPARg SRC1 ag 18 and PPARg SRC3 conf 19.
